The list is not random: actives were taken first. Their share in the collection is about 2.1%.
D2 PAM-1 – potentiates the human D2 dopamine receptor allosterically | potentiation, % (concentration not given with the values) | AID 624464 | DiscoveRx D2 beta-arrestin cells, luminescence, 90 min; 100% = 57 uM dopamine signal | 0.23% of 360,000 active; in the data active = potentiation above about 50%; inconclusive = mostly about 30% to 49%
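D2 cells co-treated with compound plus 50 nM dopamine (EC20) for 90 min at 37 deg C to detect potentiation. Beta-arrestin recruitment was read as enzyme-fragment luminescence after 1 h at ambient temperature. Full response was set by 57 uM dopamine.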
D2 PAM-2 – D2 dopamine receptor (human) potentiation | P14416 | HEK293 T-REx D2, calcium flux, EC20 dopamine potentiation | potentiation, % at 10 µM | 0.34% of 340,000 active;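 active = potentiation over 3 SD above the plate norm, cut at about 30% in these data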; note: 0% is about no effect
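Calcium flux readout, no-wash dye, 1 read/s. Inducible HEK293 Trex D2 line, overnight 30 C. Compound alone 180 s (agonist flags), then EC20 dopamine, another 180 s to score potentiation.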
LDHA block – blocks human lactate dehydrogenase A; purified LDHA, NADH/diaphorase-resazurin fluorescence; hits give low values; activity change, % (values are at about 110 or 230 µM); 0.15% of 480,000 active; in the data active = activity change below about -30%; inconclusive = mostly about -25% to -30%;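 note: plate controls were DMSO wells for no effect and wells without enzyme for full effect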
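LDH5 2 nM; NADH 0.06 mM, pyruvate 0.2 mM; 200 mM Tris pH 7.4, EDTA, Tween-20; 5 min RT. Detection: diaphorase 0.133 mg/mL + resazurin 37 µM, fluorescence ex540/em590 at 0 and 20 min; normalized to enzyme-free and DMSO wells.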
D2 antagonist – D2 dopamine receptor (human) antagonism; P14416; inhibition, % at 10 µM; 2% of 340,000 active; HEK293 TREx D2 cells, calcium flux, dopamine EC80; in the data active = inhibition above about 30%; inactive = below that, where a call was filed; note: 0% is about no effect
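Read-out: kinetic calcium fluorescence (1 cycle/s) in inducible HEK293 T-REx D2 cells after an EC80 dopamine addition that followed 180 s compound preincubation. Loss of the dopamine response indicates antagonism.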
D2 ag-1 – D2 dopamine receptor (human) agonism; HEK293 T-REx D2 cells, calcium flux agonist mode; activation, % at 2 µM; 0.53% of 340,000 active; AID 485358;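 active = activation over 3 SD above normal in the single-dose calcium agonist read, cut at about 30% in these data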; note: 0% is about no effect
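Tetracycline-induced HEK293 Trex cells with D2 receptor force-coupled to calcium signaling, plated overnight at 30 C and loaded with no-wash calcium dye. Calcium flux read kinetically for 180 s after compound addition; responses flag agonists.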
D2 ag-2 – activates the human D2 dopamine receptor | P14416 | DiscoveRx PathHunter D2 beta-arrestin, luminescence, 90 min; 100% = 57 uM dopamine signal | activation, % (concentration not given with the values) | 0.084% of 360,000 active | AID 624465; in the data active = activation above about 40%; inconclusive = between about 15% and that limit
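Agonist mode: compounds alone added to overnight-plated D2 PathHunter cells for 90 min at 37 C, with 57 uM final dopamine (EC100) defining full response. Beta-arrestin recruitment detected by chemiluminescent reagent, read after 1 h at ambient temperature.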
D3 ag – confirmation of human D3 dopamine receptor agonists, beta-arrestin; DiscoveRx D3 beta-arrestin cells, luminescence, 90 min; shares compounds with D2 ag-1; Potency, µM (top dose mostly 76.9 µM), without a hit: at the top dose activation, most hits filed as activators; 4% of 2,300 active;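 note: potency is the fitted concentration of half-maximal effect; 100% = dopamine control response; nearly all actives have a fitted effect of over 70% in size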
Target sequence (P35462 whole entry, looked up): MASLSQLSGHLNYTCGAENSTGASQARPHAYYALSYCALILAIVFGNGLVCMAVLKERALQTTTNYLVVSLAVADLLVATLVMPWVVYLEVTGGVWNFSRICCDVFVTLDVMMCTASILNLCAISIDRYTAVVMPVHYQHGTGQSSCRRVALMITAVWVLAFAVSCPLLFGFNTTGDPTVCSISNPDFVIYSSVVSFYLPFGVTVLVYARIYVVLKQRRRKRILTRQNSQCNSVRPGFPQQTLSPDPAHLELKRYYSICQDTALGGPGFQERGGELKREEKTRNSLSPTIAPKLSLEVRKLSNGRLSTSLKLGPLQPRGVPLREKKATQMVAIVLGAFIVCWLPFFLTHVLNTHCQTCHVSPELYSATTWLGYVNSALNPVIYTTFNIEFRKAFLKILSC
D2 ag-3 – D2 receptor agonism, beta-arrestin counterscreen; Potency, µM (series often up to 76.9 µM), for inactives: top-dose activation, most hits filed as activators; AID 720507; shares compounds with D2 ag-1; DiscoveRx PathHunter D2 beta-arrestin, luminescence, 90 min; response scale: percent relative to full dopamine signal; 5.9% of 2,300 active; note: potency is the fitted concentration of half-maximal effect; % of control where 0% means no effect; nearly all actives have a fitted effect of over 70% in size
Active calls of the source: *; ? = inconclusive; / = not tested or not shown. Unless noted, calls come from the whole dose curve; as a rule, active = well fitted activation curve with a large enough effect; inconclusive = small, poorly fitted or top-dose-only effect; inactive = flat fitted curve, though single readings scatter.

SMILES	D2 PAM-1	D2 PAM-2	LDHA block	D2 antagonist	D2 ag-1	D2 ag-2	D3 ag	D2 ag-3
COc1ccc(C(c2nnnn2C2CCCC2)N2CCc3ccccc3C2)cc1OC (stereo not drawn)	-8.5	9.3	0.0	25.9	0.4	-4.3	/	/
Cc1ccc(-c2nnc(SCC(=O)N/N=C/c3c(C)nn(-c4ccccc4)c3C)n2-c2ccc(C)cc2)cc1	13.9	-4.7	1.1	-3.2	-1.0	-3.6	/	/
O=C(Nc1ccc(-c2nc3ccccc3o2)cc1)c1cc(-n2cnnc2)ccc1Cl	18.8	9.5	-5.5	7.5	0.3	1.6	?	5.7%
CCCS(=O)(=O)c1nc(S(=O)(=O)c2ccc(Cl)cc2)c(NCC(C)C)s1	/	/	-21.2	/	/	/	/	/
NC(=O)CN1CCCC(C(=O)O)C1 (stereo not drawn)	/	/	-1.2	/	/	/	/	/
C/C(CC(=O)N1CCN(C=O)CC1)=N\NC(=O)c1ccc([N+](=O)[O-])cc1	-2.0	3.4	6.1	2.8	0.3	5.9	/	/
O=c1c2cnn(-c3ccccc3)c2ncn1CCc1ccccc1	9.1	-19.2	-2.3	5.5	64.7*	-0.4	-2.8%	-1.5%
CCCCC(=NCCc1c(C)[nH]c2ccccc12)C1=C(O)CC(c2ccccc2)CC1=O (stereo not drawn)	0.5	/	2.7	-0.1	0.4	3.9	-6.0%	-2.8%
CCN1C=CC2=C(C#N)C(N)C(C#N)(C#N)C(c3ccccc3C(F)(F)F)C2C1 (stereo not drawn)	-13.4	14.3	1.3	13.9	3.0	-8.4	-1.5%	-2.7%
CCOC(=O)C1(CCOc2ccccc2)CCN(Cc2cccc(-n3cccn3)c2)CC1	-19.5	-20.3	0.4	-1.4	0.0	6.0	/	/
CCOc1ccc2nc(N(CCCN(C)C)C(=O)c3ccc(S(=O)(=O)N4CCCC4)cc3)sc2c1	-14.9	6.5	-3.9	31.5*	1.7	1.2	-16.7%	-2.4%
CCCCCCc1ccc(C(=O)Nc2ccc(C)cc2)cc1	/	/	7.2	/	/	/	/	/
Cc1ccc(NC(=O)Nc2ccc(F)c(Cl)c2)cc1	-0.6	10.4	-5.1	-21.1	1.4	-1.6	/	/
O=C(CSc1nnc(CN2CCOCC2)n1-c1ccc(Cl)cc1)Nc1ccc2c(c1)OCO2	-8.2	-8.1	-0.2	20.9	-1.3	5.4	/	/
COc1cccc(-n2cc(CNC(=O)C3CCC(=O)N(C4CC4)C3)cn2)c1 (stereo not drawn)	2.8	1.5	-0.9	18.8	-0.3	7.6	-2.4%	5.2%
O=C(CNC(=O)c1ccc(Br)o1)NCC1CCCCC1	-20.8	-4.7	-9.4	-11.4	0.2	-3.2	-5.3%	-6.5%
O=C(COC(=O)[C@H](Cc1ccccc1)NC(=O)c1cccs1)Nc1ccccc1C(F)(F)F	-4.8	-7.6	4.9	4.3	-0.1	-1.4	/	/
COc1ccc(S(=O)(=O)Nc2ccc(Nc3cc(N4CCCCC4)nc(C)n3)cc2)cc1	/	/	6.1	/	/	/	/	/
Nc1nc(CN2CCN(c3ccccc3F)CC2)nc(Nc2ccc3c(c2)OCCO3)n1	18.2	-19.3	5.8	54.0*	72.1*	?	8.5%	?
NC(=O)NC(=O)COC(=O)[C@H](Cc1ccccc1)NC(=O)c1cccs1	-19.3	4.2	-6.3	10.1	17.0	-1.8	13.8%	-5.4%
COc1ccc(S(=O)(=O)Oc2ccc3c(c2)O/C(=C\C=C\c2ccccc2)C3=O)cc1	/	/	-10.1	/	/	/	/	/
COc1ccc(NS(=O)(=O)c2cccc(C(=O)NNC(=O)c3ccc(C)o3)c2)cc1	-2.5	-10.7	-3.2	-4.8	0.1	-1.6	2.5%	1.8%
COc1ccc(NC(=O)NCCCN2CCN(c3ccccc3F)CC2)cc1	-3.7	-24.8	-2.3	91.5*	82.0*	6.0	?	23.8%
O=C(NC(=S)N1CCOCC1)C12CC3CCC(CC(C3)C1)C2	4.0	4.5	-0.9	14.2	1.3	-1.3	/	/
